# Test results published in paper PMC5540273 (PLoS ONE, 2017).
# Values joined by “and” are separate entries in the source; they are usually repeats but may differ in a detail not shown here. Identical values can stand only once. Like-named read-outs stand apart in the source and are kept apart here.
# Assays:
# Conditions in all cases: concentration: 1 μM, replicates: in singlicate, n = 1
# [1] = tested on: T1, RSK2(Kin.Dom.1-N-terminal)
# T1 construct: gene RPS6KA3
# [2] = tested on: T2, RSK2(Kin.Dom.2-C-terminal)
# T2 construct: gene RPS6KA3
# [3] = tested on: T3, RSK3(Kin.Dom.1-N-terminal)
# T3 construct: gene RPS6KA2
# [4] = tested on: T4, RSK3(Kin.Dom.2-C-terminal)
# T4 construct: gene RPS6KA2
# [5] = tested on: T5, RSK4(Kin.Dom.1-N-terminal)
# T5 construct: gene RPS6KA6
# [6] = tested on: T6, RSK4(Kin.Dom.2-C-terminal)
# T6 construct: gene RPS6KA6
# S6K1 = tested on: S6K1
# SBK1 = tested on: SBK1
# SGK2 = tested on: SGK2
# SGK3 = tested on: SGK3
# SGK = tested on: SGK
# SIK2 = tested on: SIK2
# SIK = tested on: SIK
# SLK = tested on: SLK
# SNARK = tested on: T7, SNARK
# T7 construct: gene NUAK2
# SNRK = tested on: SNRK
# SRC = tested on: SRC
# SRMS = tested on: SRMS
# SRPK1 = tested on: SRPK1
# SRPK2 = tested on: SRPK2
# 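Also: KINOMEscan kinase panel screen.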
compound,measurement,setting,value
Cl.Cl.Cl.Fc1ccc(-c2ncn(C3CCNCC3)c2-c2ccnc(Nc3ccccc3)n2)cc1 [SB-238039],%Inh,[1]; 1 µM,41% and 35%
same,%Inh,[2]; 1 µM,16% and 0%
same,%Inh,[3]; 1 µM,0% and 15%
same,%Inh,[4]; 1 µM,18% and 32%
same,%Inh,[5]; 1 µM,19% and 0%
same,%Inh,[6]; 1 µM,88% and 80%
same,%Inh,S6K1; 1 µM,5% and 0%
same,%Inh,SBK1; 1 µM,36% and 0%
same,%Inh,SGK2,2%
same,%Inh,SGK3; 1 µM,8% and 12%
same,%Inh,SGK; 1 µM,41% and 0%
same,%Inh,SIK2; 1 µM,65% and 46%
same,%Inh,SIK; 1 µM,1% and 4%
same,%Inh,SLK; 1 µM,28% and 0%
same,%Inh,SNARK; 1 µM,9% and 0%
same,%Inh,SNRK; 1 µM,0% and 10%
same,%Inh,SRC; 1 µM,0% and 4%
same,%Inh,SRMS; 1 µM,29% and 0%
same,%Inh,SRPK1; 1 µM,7% and 0%
same,%Inh,SRPK2; 1 µM,7% and 0%
Nc1nccc(-c2c(-c3ccc(F)cc3)ncn2C2CCN(CC(F)(F)F)CC2)n1 [SB-236560],%Inh,[1],14%
same,%Inh,[2],35%
same,%Inh,[3],13%
same,%Inh,[4],35%
same,%Inh,[5],0%
same,%Inh,[6],56%
same,%Inh,S6K1,0%
same,%Inh,SBK1,0%
same,%Inh,SGK2,0%
same,%Inh,SGK3,3%
same,%Inh,SGK,25%
same,%Inh,SIK2,0%
same,%Inh,SIK,0%
same,%Inh,SLK,0%
same,%Inh,SNARK,0%
same,%Inh,SNRK,16%
same,%Inh,SRC,0%
same,%Inh,SRMS,0%
same,%Inh,SRPK1,19%
same,%Inh,SRPK2,41%
O=C(NCCNc1ccnc(Nc2ccc(F)cc2)n1)Nc1ccccc1F [GSK1379880],%Inh,[1],0%
same,%Inh,[2],0%
same,%Inh,[3],0%
same,%Inh,[4],0%
same,%Inh,[5],0%
same,%Inh,[6],2%
same,%Inh,S6K1,9%
same,%Inh,SBK1,41%
same,%Inh,SGK2,0%
same,%Inh,SGK3,0%
same,%Inh,SGK,0%
same,%Inh,SIK2,0%
same,%Inh,SIK,0%
same,%Inh,SLK,11%
same,%Inh,SNARK,0%
same,%Inh,SNRK,0%
same,%Inh,SRC,6%
same,%Inh,SRMS,0%
same,%Inh,SRPK1,5%
same,%Inh,SRPK2,0%
Cc1nnc(-c2ccc3occ(-c4ccc(C(C)O)cc4)c3c2)o1 (stereo not drawn),%Inh,[1],3%
same,%Inh,[2],0%
same,%Inh,[3],0%
same,%Inh,[4],3%
same,%Inh,[5],19%
same,%Inh,[6],7%
same,%Inh,S6K1,0%
same,%Inh,SBK1,0%
same,%Inh,SGK2,0%
same,%Inh,SGK3,0%
same,%Inh,SGK,1%
same,%Inh,SIK2,18%
same,%Inh,SIK,10%
same,%Inh,SLK,14%
same,%Inh,SNARK,2%
same,%Inh,SNRK,9%
same,%Inh,SRC,18%
same,%Inh,SRMS,2%
same,%Inh,SRPK1,0%
same,%Inh,SRPK2,2%
C[C@@H](Oc1cc(-n2cnc3ccc(NC(=O)NC(C)(C)C)cc32)sc1C(N)=O)c1ccccc1Cl [GSK346294],%Inh,[1],0%
same,%Inh,[2],11%
same,%Inh,[3],0%
same,%Inh,[4],9%
same,%Inh,[5],0%
same,%Inh,[6],26%
same,%Inh,S6K1,0%
same,%Inh,SBK1,0%
same,%Inh,SGK2,10%
same,%Inh,SGK3,19%
same,%Inh,SGK,0%
same,%Inh,SIK2,0%
same,%Inh,SIK,0%
same,%Inh,SLK,59%
same,%Inh,SNARK,21%
same,%Inh,SNRK,0%
same,%Inh,SRC,0%
same,%Inh,SRMS,0%
same,%Inh,SRPK1,20%
same,%Inh,SRPK2,12%
CN(C(=O)c1ccc(-c2cc(-c3c[nH]nc3-c3ccccn3)ccn2)cc1)C1CCOCC1 [GW810083],%Inh,[1],6%
same,%Inh,[2],20%
same,%Inh,[3],0%
same,%Inh,[4],16%
same,%Inh,[5],0%
same,%Inh,[6],53%
same,%Inh,S6K1,0%
same,%Inh,SBK1,0%
same,%Inh,SGK2,8%
same,%Inh,SGK3,0%
same,%Inh,SGK,18%
same,%Inh,SIK2,0%
same,%Inh,SIK,0%
same,%Inh,SLK,0%
same,%Inh,SNARK,0%
same,%Inh,SNRK,0%
same,%Inh,SRC,0%
same,%Inh,SRMS,0%
same,%Inh,SRPK1,0%
same,%Inh,SRPK2,14%
COc1cc(Nc2nccc(N3CCC(NC(=O)c4cccc(NC(C)=O)c4)C3)n2)cc(OC)c1OC (stereo not drawn) [GSK1379754],%Inh,[1],3%
same,%Inh,[2],22%
same,%Inh,[3],26%
same,%Inh,[4],0%
same,%Inh,[5],1%
same,%Inh,[6],0%
same,%Inh,S6K1,10%
same,%Inh,SBK1,9%
same,%Inh,SGK2,0%
same,%Inh,SGK3,0%
same,%Inh,SGK,0%
same,%Inh,SIK2,12%
same,%Inh,SIK,10%
same,%Inh,SLK,32%
same,%Inh,SNARK,57%
same,%Inh,SNRK,0%
same,%Inh,SRC,25%
same,%Inh,SRMS,0%
same,%Inh,SRPK1,61%
same,%Inh,SRPK2,0%
Cl.Oc1cccc(Nc2ccnc3cc(-c4ccncc4)ccc23)c1 [GW494601],%Inh,[1],12%
same,%Inh,[2],23%
same,%Inh,[3],0%
same,%Inh,[4],0%
same,%Inh,[5],0%
same,%Inh,[6],29%
same,%Inh,S6K1,0%
same,%Inh,SBK1,34%
same,%Inh,SGK2,0%
same,%Inh,SGK3,3%
same,%Inh,SGK,12%
same,%Inh,SIK2,69%
same,%Inh,SIK,72%
same,%Inh,SLK,11%
same,%Inh,SNARK,12%
same,%Inh,SNRK,0%
same,%Inh,SRC,100%
same,%Inh,SRMS,0%
same,%Inh,SRPK1,46%
same,%Inh,SRPK2,0%
c1ccc(-c2n[nH]cc2-c2ccnc3ccccc23)nc1 [GW271431],%Inh,[1],0%
same,%Inh,[2],0%
same,%Inh,[3],0%
same,%Inh,[4],0%
same,%Inh,[5],0%
same,%Inh,[6],48%
same,%Inh,S6K1,1%
same,%Inh,SBK1,9%
same,%Inh,SGK2,6%
same,%Inh,SGK3,10%
same,%Inh,SGK,0%
same,%Inh,SIK2,9%
same,%Inh,SIK,8%
same,%Inh,SLK,16%
same,%Inh,SNARK,0%
same,%Inh,SNRK,0%
same,%Inh,SRC,7%
same,%Inh,SRMS,0%
same,%Inh,SRPK1,25%
same,%Inh,SRPK2,0%
Cc1cccc(Cn2ccn3c(=O)cc(N4CCOCC4)nc23)c1 [GSK2297542],%Inh,[1],11%
same,%Inh,[2],33%
same,%Inh,[3],19%
same,%Inh,[4],44%
same,%Inh,[5],0%
same,%Inh,[6],42%
same,%Inh,S6K1,6%
same,%Inh,SBK1,26%
same,%Inh,SGK2,1%
same,%Inh,SGK3,0%
same,%Inh,SGK,0%
same,%Inh,SIK2,0%
same,%Inh,SIK,3%
same,%Inh,SLK,22%
same,%Inh,SNARK,3%
same,%Inh,SNRK,0%
same,%Inh,SRC,24%
same,%Inh,SRMS,11%
same,%Inh,SRPK1,11%
same,%Inh,SRPK2,0%
COC(=O)Nc1nc2cc(Oc3ccc(NC(=O)Nc4cc(F)ccc4F)cc3)ccc2[nH]1.Cl [GW701424],%Inh,[1],5%
same,%Inh,[2],1%
same,%Inh,[3],8%
same,%Inh,[4],13%
same,%Inh,[5],0%
same,%Inh,[6],18%
same,%Inh,S6K1,2%
same,%Inh,SBK1,6%
same,%Inh,SGK2,0%
same,%Inh,SGK3,12%
same,%Inh,SGK,2%
same,%Inh,SIK2,0%
same,%Inh,SIK,0%
same,%Inh,SLK,9%
same,%Inh,SNARK,0%
same,%Inh,SNRK,0%
same,%Inh,SRC,0%
same,%Inh,SRMS,0%
same,%Inh,SRPK1,0%
same,%Inh,SRPK2,29%
NCCNS(=O)(=O)c1ccc(-c2ccnc3[nH]ccc23)cc1 [GSK977617],%Inh,[1]; 1 µM,79% and 60%
same,%Inh,[2],0%
same,%Inh,[3]; 1 µM,40% and 14%
same,%Inh,[4]; 1 µM,29% and 22%
same,%Inh,[5]; 1 µM,54% and 23%
same,%Inh,[6]; 1 µM,48% and 37%
same,%Inh,S6K1; 1 µM,71% and 73%
same,%Inh,SBK1; 1 µM,79% and 57%
same,%Inh,SGK2; 1 µM,24% and 4%
same,%Inh,SGK3; 1 µM,57% and 44%
same,%Inh,SGK; 1 µM,45% and 33%
same,%Inh,SIK2; 1 µM,12% and 0%
same,%Inh,SIK; 1 µM,21% and 0%
same,%Inh,SLK; 1 µM,89% and 75%
same,%Inh,SNARK; 1 µM,89% and 82%
same,%Inh,SNRK; 1 µM,16% and 0%
same,%Inh,SRC; 1 µM,11% and 0%
same,%Inh,SRMS,0%
same,%Inh,SRPK1; 1 µM,87% and 65%
same,%Inh,SRPK2; 1 µM,6% and 0%
O=c1cc(N2CCOCC2)nc2n(Cc3cccc(Cl)c3Cl)c(C3CC3)nn12 [GSK2358994],%Inh,[1],0%
same,%Inh,[2],18%
same,%Inh,[3],0%
same,%Inh,[4],17%
same,%Inh,[5],0%
same,%Inh,[6],21%
same,%Inh,S6K1,15%
same,%Inh,SBK1,0%
same,%Inh,SGK2,20%
same,%Inh,SGK3,0%
same,%Inh,SGK,30%
same,%Inh,SIK2,0%
same,%Inh,SIK,0%
same,%Inh,SLK,46%
same,%Inh,SNARK,0%
same,%Inh,SNRK,0%
same,%Inh,SRC,22%
same,%Inh,SRMS,0%
same,%Inh,SRPK1,17%
same,%Inh,SRPK2,0%
CN(C1=C(c2ccccc2)C(=O)NC1=O)c1ccccc1 [SB-334860],%Inh,[1],4%
same,%Inh,[2],23%
same,%Inh,[3],14%
same,%Inh,[4],0%
same,%Inh,[5],0%
same,%Inh,[6],8%
same,%Inh,S6K1,2%
same,%Inh,SBK1,2%
same,%Inh,SGK2,0%
same,%Inh,SGK3,16%
same,%Inh,SGK,0%
same,%Inh,SIK2,5%
same,%Inh,SIK,7%
same,%Inh,SLK,10%
same,%Inh,SNARK,23%
same,%Inh,SNRK,0%
same,%Inh,SRC,5%
same,%Inh,SRMS,0%
same,%Inh,SRPK1,10%
same,%Inh,SRPK2,0%
COc1ccc(CNC(=O)NC2CCN(c3ccnc(Nc4ccc(OC)cc4)n3)C2)cc1 (stereo not drawn) [GSK1379727],%Inh,[1],7%
same,%Inh,[2],0%
same,%Inh,[3],0%
same,%Inh,[4],0%
same,%Inh,[5],0%
same,%Inh,[6],21%
same,%Inh,S6K1,2%
same,%Inh,SBK1,3%
same,%Inh,SGK2,0%
same,%Inh,SGK3,0%
same,%Inh,SGK,25%
same,%Inh,SIK2,0%
same,%Inh,SIK,1%
same,%Inh,SLK,0%
same,%Inh,SNARK,0%
same,%Inh,SNRK,0%
same,%Inh,SRC,0%
same,%Inh,SRMS,5%
same,%Inh,SRPK1,43%
same,%Inh,SRPK2,35%
